# Results: PubChem BioAssay
# Calls of active or inactive are those of the source.
# Experiments:
# [1] = test system: Plasmodium falciparum Sir2 (PF13_0152, Sir2A); experiment: Plasmodium falciparum Sir2A binding compounds – biochemical, small-molecule microarray, 635 nm fluorescence, primary screen (AID 1098); details: fluorescence 635 nm, higher = more signal;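 also: score merges spot fluorescence intensity with its signal-to-noise ratio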
# [2] = probe aDKK1 binding to arrayed compounds – biochemical, biotinylated probe, 635/667 nm fluorescence, primary screen (AID 1099); details: small-molecule microarray, higher = more signal;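 also: score merges 667nm spot fluorescence with signal to noise across triplicate slides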
# [3] = probe aCHRDL2 binding to arrayed compounds – biochemical, biotinylated probe, 635/667 nm fluorescence, primary screen (AID 1100); details: small-molecule microarray, higher = more signal
# [4] = change in splice reporter luminescence, either direction, cell-based, HEK293, spliceosome inhibition project, primary screen (AID 1101); details: HEK293 splicing luciferase reporter, 24 h, higher = more signal, called active from +8 up or from −8 down;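 also: HEK293 cells carrying a splicing-competent luciferase reporter gene; test concentration not given here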
# [5] = target: Fibroblast growth factor 10 (Homo sapiens) (UniProt O15520); experiment: compounds binding fibroblast growth factor 10 – biochemical, small-molecule microarray, 635 nm fluorescence, primary screen (AID 1102); details: FGF10 binding, fluorescence 635 nm, higher = more signal
# Chain of Fibroblast growth factor 10 (Homo sapiens) (O15520 whole entry, looked up): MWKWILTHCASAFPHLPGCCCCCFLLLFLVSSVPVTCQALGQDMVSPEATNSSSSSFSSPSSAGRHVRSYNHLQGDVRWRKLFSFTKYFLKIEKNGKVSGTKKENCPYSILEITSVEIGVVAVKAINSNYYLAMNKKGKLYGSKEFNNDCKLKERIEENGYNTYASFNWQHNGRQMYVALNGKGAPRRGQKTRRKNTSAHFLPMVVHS
# [6] = test system: glycogen synthase kinase-3 (GSK3A per assay name; protocol says GSK3B); experiment: compounds binding glycogen synthase kinase-3 – biochemical, small-molecule microarray, 635 nm fluorescence, GSK3A, primary screen (AID 1103); details: fluorescence 635 nm, higher = more signal; also: the record names both GSK3A and GSK3B
# [7] = target: Epidermal growth factor receptor (Homo sapiens) (UniProt P00533); experiment: compounds binding epidermal growth factor receptor – biochemical, small-molecule microarray, 635 nm fluorescence, primary screen (AID 1104); details: EGFR binding, higher = more signal;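 also: score merges 667 nm emission intensity with spot signal to noise over triplicate slides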
# Chain of Epidermal growth factor receptor (Homo sapiens) (P00533 whole entry, looked up): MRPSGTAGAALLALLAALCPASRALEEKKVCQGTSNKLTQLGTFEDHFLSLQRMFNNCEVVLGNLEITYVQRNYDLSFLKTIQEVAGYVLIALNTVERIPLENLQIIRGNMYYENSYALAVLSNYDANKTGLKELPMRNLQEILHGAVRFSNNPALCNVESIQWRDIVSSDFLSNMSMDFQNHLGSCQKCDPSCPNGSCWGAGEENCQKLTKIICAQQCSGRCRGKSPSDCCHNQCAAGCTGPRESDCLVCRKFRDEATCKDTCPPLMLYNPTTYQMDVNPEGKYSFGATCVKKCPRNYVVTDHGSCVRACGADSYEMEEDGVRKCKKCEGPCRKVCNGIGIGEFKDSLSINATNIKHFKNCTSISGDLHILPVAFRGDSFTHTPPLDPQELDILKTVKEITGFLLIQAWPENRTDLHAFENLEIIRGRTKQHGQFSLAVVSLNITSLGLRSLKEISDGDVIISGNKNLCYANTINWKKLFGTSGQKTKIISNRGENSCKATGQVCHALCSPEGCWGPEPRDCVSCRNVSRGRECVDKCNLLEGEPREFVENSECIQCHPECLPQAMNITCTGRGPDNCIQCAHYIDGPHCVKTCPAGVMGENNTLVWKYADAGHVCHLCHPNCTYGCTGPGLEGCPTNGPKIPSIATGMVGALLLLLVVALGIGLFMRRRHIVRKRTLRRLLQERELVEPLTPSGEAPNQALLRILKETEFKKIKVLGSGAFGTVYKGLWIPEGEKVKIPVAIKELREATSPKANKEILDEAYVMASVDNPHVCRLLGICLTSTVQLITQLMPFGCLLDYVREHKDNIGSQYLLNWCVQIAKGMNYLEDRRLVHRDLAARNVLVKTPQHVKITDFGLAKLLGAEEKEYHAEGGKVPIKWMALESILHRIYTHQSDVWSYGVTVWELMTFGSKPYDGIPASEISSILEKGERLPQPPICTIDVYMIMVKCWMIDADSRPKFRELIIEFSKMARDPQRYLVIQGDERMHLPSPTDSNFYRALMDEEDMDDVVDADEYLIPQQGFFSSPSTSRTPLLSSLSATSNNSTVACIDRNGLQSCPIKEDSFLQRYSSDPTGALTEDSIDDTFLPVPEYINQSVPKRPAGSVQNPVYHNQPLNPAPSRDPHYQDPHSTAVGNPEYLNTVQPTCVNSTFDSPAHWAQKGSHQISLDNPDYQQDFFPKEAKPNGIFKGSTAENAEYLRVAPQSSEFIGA
# [8] = target: Follistatin-related protein 3 (Homo sapiens) (UniProt O95633); experiment: compounds binding follistatin-related protein 3 – biochemical, small-molecule microarray, 635 nm fluorescence, primary screen (AID 1105); details: FSTL3 binding, higher = more signal;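 also: score merges emission near 667 nm and signal to noise per printed spot across three slides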
# Chain of Follistatin-related protein 3 (Homo sapiens) (O95633 whole entry, looked up): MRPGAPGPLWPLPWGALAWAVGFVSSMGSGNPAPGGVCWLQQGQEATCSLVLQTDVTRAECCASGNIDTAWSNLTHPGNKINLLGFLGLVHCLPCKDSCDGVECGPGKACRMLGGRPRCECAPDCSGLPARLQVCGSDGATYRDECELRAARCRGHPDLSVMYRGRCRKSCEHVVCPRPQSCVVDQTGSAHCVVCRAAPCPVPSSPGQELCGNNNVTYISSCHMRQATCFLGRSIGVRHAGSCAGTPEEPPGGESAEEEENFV
# [9] = target: Dickkopf-related protein 1 (Homo sapiens) (UniProt O94907); experiment: small molecules binding DKK1 protein – biochemical, small-molecule microarray, 635 nm fluorescence scan, primary screen (AID 1106); details: higher = more signal;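 also: score merges emission near 667 nm with signal to noise over three replicate slides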
# Chain of Dickkopf-related protein 1 (Homo sapiens) (O94907 whole entry, looked up): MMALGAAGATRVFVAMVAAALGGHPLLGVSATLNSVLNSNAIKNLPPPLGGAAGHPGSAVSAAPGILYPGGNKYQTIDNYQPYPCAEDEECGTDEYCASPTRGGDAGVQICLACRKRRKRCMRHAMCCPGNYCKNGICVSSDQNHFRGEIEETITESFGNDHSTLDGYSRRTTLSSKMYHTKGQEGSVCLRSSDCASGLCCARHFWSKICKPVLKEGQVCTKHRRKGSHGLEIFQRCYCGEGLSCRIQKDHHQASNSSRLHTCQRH
# [10] = test system: Inhibin beta A chain (activin A); experiment: small molecules binding activin A – biochemical, small-molecule microarray, 635 nm fluorescence scan, primary screen (AID 1107); details: INHBA, higher = more signal;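 also: mouse activin A protein probed at 4.33 µg/mL on printed slides; score merges bound-protein fluorescence near 667 nm with spot signal-to-noise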
# [11] = test system: Human papillomavirus type 1a protein E7 (residues 44-93); experiment: small molecules binding HPV E7 44-93 – biochemical, small-molecule microarray, residues 44-93, 635 nm fluorescence, primary screen (AID 1108); details: fluorescence 635 nm, higher = more signal;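 also: E7 fragment applied at 1 µg/mL in TBST for 1 h at 4 C; score combines spot fluorescence with its signal to noise ratio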
# [12] = hepatitis C replication reporter changes, two-sided – Huh7 cells, luciferase reporter, HCV replication inhibitor project, primary screen (AID 1109); details: Huh7 HCV replicon luciferase reporter, 48 h; higher = more signal;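 also: huh7 hepatoma cells harbouring a luciferase neomycin HCV replicon reporter; luciferase luminescence as measure of HCV replicon replication; test concentration not given here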
# [13] = target: Left-right determination factor 2 (Homo sapiens) (UniProt O00292); experiment: small molecules binding LEFTY2 protein – biochemical, small-molecule microarray, 635 nm fluorescence scan, primary screen (AID 1110); details: higher = more signal
# Chain of Left-right determination factor 2 (Homo sapiens) (O00292 whole entry, looked up): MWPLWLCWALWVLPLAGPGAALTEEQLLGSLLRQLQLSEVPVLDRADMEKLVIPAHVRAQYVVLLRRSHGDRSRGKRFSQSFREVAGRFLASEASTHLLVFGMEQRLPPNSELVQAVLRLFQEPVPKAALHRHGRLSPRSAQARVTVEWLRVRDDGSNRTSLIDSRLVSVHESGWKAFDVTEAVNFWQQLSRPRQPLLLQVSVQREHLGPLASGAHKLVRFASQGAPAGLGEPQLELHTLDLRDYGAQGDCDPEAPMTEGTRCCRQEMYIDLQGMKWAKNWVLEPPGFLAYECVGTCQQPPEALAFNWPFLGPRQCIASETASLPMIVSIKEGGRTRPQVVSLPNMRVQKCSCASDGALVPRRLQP
# [14] = target: Calmodulin-1 (Homo sapiens) (UniProt P0DP23); experiment: small molecules binding calmodulin-1 with EGTA – biochemical, small-molecule microarray, Cy5-labelled CALM1, profiling panel (AID 1111); details: Cy5-CALM1 binding fluorescence, higher = more signal;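 also: labelled calmodulin applied in Tris saline Tween buffer holding calcium plus EGTA and DTT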
# [15] = target: Calmodulin-1 (Homo sapiens) (UniProt P0DP23); experiment: small molecules binding Ca-loaded calmodulin-1 – biochemical, small-molecule microarray, Cy5-labelled CALM1, plus calcium, artefact control for SMM control-protein annotation, profiling panel (AID 1112); details: Cy5-CALM1 binding fluorescence, higher = more signal;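 also: score merges spot fluorescence with signal to noise from triplicate slides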
# [16] = probe aWnt5a binding to arrayed compounds – biochemical, biotinylated probe, 635/667 nm fluorescence, primary screen (AID 1113); details: small-molecule microarray, higher = more signal;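 also: score merges 667 nm fluorescence intensity with signal-to-noise per printed feature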
# [17] = probe aShh binding to arrayed compounds – biochemical, biotinylated probe, 635/667 nm fluorescence, primary screen (AID 1114); details: small-molecule microarray, higher = more signal;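 also: probe is biotin-labelled aShh protein from a stem cell growth factor screen; measures binding of labelled protein to compounds printed on the slide; score merges feature fluorescence at 667 nm with signal-to-noise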
# [18] = probe aNog binding to arrayed compounds – biochemical, biotinylated probe, 635/667 nm fluorescence, primary screen (AID 1115); details: small-molecule microarray, higher = more signal;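 also: probe is biotinylated aNog protein used at 0.15 µg/mL for 1 h at 4 C; z-score combines 667 nm fluorescence of each spot with its signal to noise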
# [19] = target: Torsin-1A-interacting protein 1 (Homo sapiens) (UniProt Q5JTV8); experiment: compound microarray binding of lysate hLAP1 – cell lysate, small-molecule microarray, COS7 lysate, 635/667 nm fluorescence, primary screen (AID 1116); details: 635 nm fluorescence, higher = more signal
# Chain of Torsin-1A-interacting protein 1 (Homo sapiens) (Q5JTV8 whole entry, looked up): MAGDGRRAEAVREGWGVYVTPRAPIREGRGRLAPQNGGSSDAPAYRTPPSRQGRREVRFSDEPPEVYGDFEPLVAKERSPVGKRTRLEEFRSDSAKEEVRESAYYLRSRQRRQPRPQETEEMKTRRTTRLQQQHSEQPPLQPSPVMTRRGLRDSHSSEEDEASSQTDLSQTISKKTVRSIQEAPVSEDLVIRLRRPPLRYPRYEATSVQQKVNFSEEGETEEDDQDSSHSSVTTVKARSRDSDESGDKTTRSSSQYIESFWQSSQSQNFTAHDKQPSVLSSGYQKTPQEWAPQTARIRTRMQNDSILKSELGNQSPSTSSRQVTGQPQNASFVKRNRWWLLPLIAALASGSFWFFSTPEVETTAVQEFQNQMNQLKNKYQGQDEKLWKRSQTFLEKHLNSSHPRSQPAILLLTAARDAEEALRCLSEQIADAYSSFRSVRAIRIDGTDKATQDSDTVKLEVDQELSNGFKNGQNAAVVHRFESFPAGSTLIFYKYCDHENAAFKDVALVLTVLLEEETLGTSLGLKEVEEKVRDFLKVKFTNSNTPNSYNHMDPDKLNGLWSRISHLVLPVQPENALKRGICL
# [20] = target: Alpha-bungarotoxin (Bungarus multicinctus) (UniProt P60615); experiment: compounds binding labelled alpha-BTX control protein – biochemical, small-molecule microarray, Alexa647 label, 635/667 nm fluorescence, artefact control for SMM control protein annotation, profiling panel (AID 1117); details: alpha-BTX-A647 binding fluorescence, higher = more signal
# Chain of Alpha-bungarotoxin (Bungarus multicinctus) (P60615 whole entry, looked up): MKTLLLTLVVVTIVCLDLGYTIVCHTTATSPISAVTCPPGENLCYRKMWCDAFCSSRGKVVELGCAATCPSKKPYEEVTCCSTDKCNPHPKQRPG
Compound,composite z-score [1],composite z-score [2],composite z-score [3],z-score [4],composite z-score [5],composite z-score [6],composite z-score [7],composite z-score [8],composite z-score [9],composite z-score [10],composite z-score [11],z-score [12],composite z-score [13],composite z-score [14],composite z-score [15],composite z-score [16],composite z-score [17],composite z-score [18],composite z-score [19],composite z-score [20]
O=C1N(Cc2ccccc2)c2ccccc2[C@H]2OC(c3ccc(OCCCO)cc3)=N[C@@]12CCS(=O)(=O)c1ccccc1,0.703,-0.0921,0.584,0.212 (inactive),1.06,1.31,0.385,1.23,0.379,0.808,1.46,-2.22,0.479,1.76,-0.465,0.0317,0.435,0.347,0.557,0.977
O=C1O[C@H](c2ccccc2)[C@H](c2ccccc2)N2[C@H]1[C@@H](C(=O)N1CCCCCCC1)[C@]1(C(=O)Nc3ccccc31)[C@H]2c1ccc(O)cc1,2.04,2.68,1.79,-0.365 (inactive),1.68,1.49,2,1.8,2.68,2,1.52,-1.09,1.86,3.09,1.64,1.63,3.71,3.66,5.68,3.36
CCCCC(=C=CC[C@H](O)c1ccccc1OCCO)C[C@H](O)c1ccccn1,1.36,-0.127,0.211,-0.471 (inactive),0.551,-0.251,0.324,0.549,-0.0601,1.54,0.0797,-0.619,0.377,-0.0455,-0.351,-0.126,-0.0769,-0.388,0.934,0.697
O=C1OCCC=C[C@H]2OC34C=CCN(Cn5nnc6ccccc65)C(=O)[C@H]3N(CCCCCO)C(=O)[C@@H]4C12 (stereo not given in full),1.18,-0.181,0.311,0.227 (inactive),-0.691,-0.368,-0.97,-1.09,-0.925,0.0469,-0.473,0.204,-0.511,-0.212,0.106,-0.101,-0.0769,0.0599,-1.1,-1.09
CCCC=C(CCC)[C@@H](NC(=O)Cc1ccccc1)c1ccc(C(=O)OC)cc1,0.599,1.52,1.17,0.797 (inactive),0.395,0.289,0.43,0.514,-0.285,1.26,1.08,-1.11,0.0461,1.22,0.499,0.748,2.15,1.79,-0.481,1.66
CN(C)C(=O)[C@@]1(Cc2ccccc2N=[N+]=[N-])N=C(c2ccc(OCCCO)cc2)O[C@H]1c1ccccc1N=[N+]=[N-],0.974,1.19,0.7,-0.167 (inactive),0.817,1.29,0.284,0.347,0.0393,1.28,1.41,-2.28,-0.121,1.43,0.859,-0.0403,0.108,0.566,1.29,1.6
